Results on 99 molecules are retold here after PubChem BioAssay AID1619 (SRMLSC, 2009).

Hit rate of the full screen: of about 220,000 compounds, about 830 (0.38%) were called active.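 Rule for the calls: active = compound inhibiting the enzyme by more than half at any dose during confirmatory dose-response retesting; inconclusive = strong single-dose inhibitors picked by rank but not retested; inactive = the rest.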 A selection follows. Potency and affinity values are given separately.

The target of the experiment is Leucine aminopeptidase (Plasmodium falciparum (isolate 3D7)) (UniProt Q8IL11). The experiment in a line: P. falciparum M17LAP inhibitors, primary screen, biochemical, fluorogenic H-Leu-NHMec substrate, 1536-well (AID 1619).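 Note: plate controls were full reaction with DMSO carrier for no effect and no enzyme background for full effect.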 The settings on record: recombinant M17LAP, H-Leu-NHMec fluorogenic kinetic assay; at 30 µM; hits give high values.
Chain of Leucine aminopeptidase (Plasmodium falciparum (isolate 3D7)) (Q8IL11 whole entry, looked up): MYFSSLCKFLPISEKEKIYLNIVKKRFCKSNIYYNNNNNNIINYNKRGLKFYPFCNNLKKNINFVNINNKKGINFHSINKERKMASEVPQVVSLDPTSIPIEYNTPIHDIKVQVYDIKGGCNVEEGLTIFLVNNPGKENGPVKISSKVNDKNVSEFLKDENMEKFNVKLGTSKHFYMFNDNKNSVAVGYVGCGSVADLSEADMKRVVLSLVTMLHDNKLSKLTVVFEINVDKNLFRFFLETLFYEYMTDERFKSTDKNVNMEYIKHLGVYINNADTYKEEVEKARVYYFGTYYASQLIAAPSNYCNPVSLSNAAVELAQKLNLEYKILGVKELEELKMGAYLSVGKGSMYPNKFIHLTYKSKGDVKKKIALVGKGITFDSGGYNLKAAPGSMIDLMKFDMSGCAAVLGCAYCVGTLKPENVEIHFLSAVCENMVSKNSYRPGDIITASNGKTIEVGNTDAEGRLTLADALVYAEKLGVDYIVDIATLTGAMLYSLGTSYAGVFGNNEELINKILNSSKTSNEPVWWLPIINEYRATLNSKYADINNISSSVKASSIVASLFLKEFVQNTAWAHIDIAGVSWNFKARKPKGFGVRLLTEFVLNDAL
With `O=C(COC(=O)Cc1ccc(Br)cc1)NCC1CCCCC1`, the inhibition is 1.79% (inactive).

As to `CCOC(=O)N1CCN(C(=O)CSc2ccc(-c3cccnc3)nn2)CC1`, the inhibition is -5.54% (inactive).

Regarding `Oc1ccc(-c2nc3ccccc3s2)c(O)c1`, the inhibition was -4.82% (inactive).

On to `Cc1c(O)ccc(-c2n[nH]c(C(=O)O)c2-c2nc3ccccc3s2)c1O`, for which the inhibition is -2.67% (inactive).

As to `Cc1nc2ccccn2c1C(=O)CSc1ccccc1`, the inhibition was 24.3% (inactive).

In the case of `CCOC(=O)Cc1n[nH]c(=O)c2ccccc12`, the inhibition is 1.58% (inactive).

`O=C(NCc1ccccn1)c1cc(-c2ccccc2)on1`: the inhibition is 8.29% (inactive).

Turning to `CCOC(=O)CSc1nnc(-c2ccco2)n1-c1ccccc1`, the inhibition was 11.8% (inactive).

Consider `CC(C)OC(=O)CSc1nnc(-c2ccco2)n1N`, for which the inhibition is 6.79% (inactive).

For the molecule `COC(=O)CSc1nnc(-c2ccco2)n1-c1ccc(C)cc1`, the inhibition is 13.9% (inactive).

As for `CCOC(=O)CSc1nnc(-c2ccoc2C)n1-c1ccc(C)cc1`, the inhibition was 14.1% (inactive).

On to `Cc1ccc(OCCn2c(=O)oc3ccc(C)cc32)cc1`, for which the inhibition was 13.7% (inactive).

For the molecule `Cn1c(SCC(N)=O)nnc1C1CCN(C(=O)NC2CCCCC2)CC1`, the inhibition is -3.93% (inactive).

Take `COc1ccc(C)cc1NC(=O)C1CCCCC1C(=O)O` (centres undefined): the inhibition is 52.8% (inactive).

Turning to `COc1ccc(OC)c(NC(=O)C2CCCCC2C(=O)O)c1` (centres undefined), the inhibition is 40.9% (inactive).

Take `COc1ccc(OC)c(NC(=O)C2CC(C)=C(C)CC2C(=O)O)c1` (centres undefined): the inhibition was 34.4% (inactive).

Take `COc1ccc(C(C)(C)C)cc1NC(=O)C1C2C=CC(C2)C1C(=O)O` (centres undefined): the inhibition was 7.82% (inactive).

Consider `COc1ccc2cc(C(c3nnnn3CCc3ccccc3)N3CCCC(C)C3)c(=O)[nH]c2c1` (centres undefined), for which the inhibition is 10.6% (inactive).

With `CCCCNS(=O)(=O)c1ccc(S(=O)(=O)N2CCC3(CC2)OCCO3)cc1`, the inhibition was -5.01% (inactive).

For `COC(=O)C1=C(NC(=O)COc2ccc(Cl)cc2Cl)CCS1`, the inhibition was 49.6% (inactive).

`CC(C)(C)S(=O)(=O)/C(C#N)=N/Nc1ccc(S(N)(=O)=O)cc1`: the inhibition was 16.4% (inactive).

In the case of `CC(C)(C)c1ccc(N/N=C(\C#N)S(=O)(=O)C(C)(C)C)cc1`, the inhibition was 23.4% (inactive).

With `CC(C)(C)S(=O)(=O)/C(C#N)=N/Nc1ccc(C#N)cc1`, the inhibition is 19.9% (inactive).

For the molecule `CC(C)(C)S(=O)(=O)/C(C#N)=N/Nc1ccc(Cl)cc1`, the inhibition was 12.6% (inactive).

As for `CC(C)(C)S(=O)(=O)/C(C#N)=N/Nc1ccc(S(C)(=O)=O)cc1`, the inhibition was 43.2% (inactive).

`COc1ccc(N/N=C(/C#N)S(=O)(=O)C(C)(C)C)cc1`: the inhibition was 5.23% (inactive).

Take `Cn1c(SCc2ccc(Cl)cc2)nc(C(F)(F)F)cc1=O`: the inhibition was -4.09% (inactive).

`CCN(CC)C(=O)C(=O)c1cn(CC(=O)NCC2CCCO2)c2ccccc12` (centres undefined): the inhibition is -6.14% (inactive).

For `Cc1cccc(NC(=O)c2nc[nH]c2C(=O)NCC(=O)OC(C)(C)C)c1`, the inhibition is -3.35% (inactive).

`O=C(NCC1CCCO1)c1csc(Nc2cccc3ccccc23)n1` (centres undefined): the inhibition is 4.77% (inactive).

Regarding `O=C(COc1cccc(NC(=O)c2ccco2)c1)c1ccccc1`, the inhibition was -14.2% (inactive).

As for `O=C(NCCN1CCOCC1)c1ccc(NC(=O)C2COc3ccccc3O2)cc1` (centres undefined), the inhibition is 3.85% (inactive).

With `CCOc1ccc(-n2c(COc3ccccc3)nnc2SCC(N)=O)cc1`, the inhibition is -3.38% (inactive).

With `Cc1ccc(NC(=O)Cn2nc(C)c3ccccc3c2=O)cc1`, the inhibition is 23.3% (inactive).

Consider `Cc1nn(CC(=O)Nc2ccccc2)c(=O)c2ccccc12`, for which the inhibition is 20% (inactive).

Turning to `CC(C)(C)C1CCc2c(C(=O)N/N=C/c3cccs3)csc2C1` (centres undefined), the inhibition is 1.12% (inactive).

For `CC1=C(C)CC(C(=O)NNC(=O)c2csc(C)c2C)C(C(=O)O)C1` (centres undefined), the inhibition is 44.2% (inactive).

Turning to `CC1=C(C)CC(C(=O)NNC(=O)c2ccccc2)C(C(=O)O)C1` (centres undefined), the inhibition is 32.1% (inactive).

With `Cc1scc(C(=O)NNC(=O)CCC(=O)O)c1C`, the inhibition was 1.05% (inactive).

Regarding `CCNC(=S)NNC(=O)c1csc2c1CCC(C)C2` (centres undefined), the inhibition is -1.92% (inactive).

With `CC(C)(C)C1CCc2c(C(=O)NNC(=O)/C=C/C(=O)O)csc2C1` (centres undefined), the inhibition was 43.8% (inactive).

As to `COCc1cc(C)nc(SCc2nc3ccccc3c(=O)[nH]2)c1C#N`, the inhibition was -5.07% (inactive).

In the case of `CCOC(=O)c1cc(-c2ccccc2)sc1NC(=O)C(C)N1C(=O)c2ccccc2C1=O` (centres undefined), the inhibition was -1.18% (inactive).

In the case of `Nc1cc(-c2ccco2)no1`, the inhibition was -0.59% (inactive).

In the case of `O=C1c2[nH]nc(-c3ccccc3O)c2C(c2ccccc2F)N1Cc1ccco1` (centres undefined), the inhibition was 16% (inactive).

Consider `O=C(C(c1ccccc1)c1ccccc1)N1CCN(c2ccccn2)CC1`, for which the inhibition is 4.89% (inactive).

Turning to `COc1ccc2sc(N3C(=O)CC(Cc4cccc(C)c4)C3=O)nc2c1` (centres undefined), the inhibition is 29.4% (inactive).

Consider `CC(=O)c1nc(N2C(=O)C3CC=C(C)CC3C2=O)sc1C` (centres undefined), for which the inhibition is 7.37% (inactive).

For the molecule `CCOC(=O)/C(=C\c1ccc([N+](=O)[O-])o1)NC(=O)c1ccccc1`, the inhibition was -88.3% (inactive).

Turning to `O=C(Cc1cn(Cc2cccc(Cl)c2)c2ccccc12)N1CCCCCC1`, the inhibition is -20.4% (inactive).

For `O=c1c2c3c(sc2nc2sc(CN4CCCCC4)cn12)CCCC3`, the inhibition is -6.38% (inactive).

Regarding `N#Cc1c(NC(=O)C2CCCO2)sc2c1CCCCCC2` (centres undefined), the inhibition was 13.1% (inactive).

`CC1CCc2c(sc(NC(=O)c3ccccc3C(=O)O)c2C#N)C1` (centres undefined): the inhibition is 1.93% (inactive).

Take `N#Cc1c(NC(=O)C2CC2)sc2c1CCCCC2`: the inhibition was 28.1% (inactive).

On to `N#Cc1c(NC(=O)c2ccccc2)sc2c1CCCCC2`, for which the inhibition was 21.1% (inactive).

For `CC1CCc2sc(NC(=S)NC(=O)c3ccccc3)c(C#N)c2C1` (centres undefined), the inhibition is -12% (inactive).

For `N#Cc1c(NC(=O)CCC(=O)O)sc2c1CCCCC2`, the inhibition is 34.4% (inactive).

In the case of `N#Cc1c(NC(=O)C2CCCO2)sc2c1CCCCC2` (centres undefined), the inhibition was -2.74% (inactive).

As to `CC(=O)Nc1sc2c(c1C#N)CCCCC2`, the inhibition is -1.44% (inactive).

Take `O=C(Nc1ccccc1NS(=O)(=O)c1ccc(F)cc1)C1CCC1`: the inhibition was 6.59% (inactive).

For `COc1ccc(-c2cn(-c3ccc(SC(F)F)cc3)c3[n+]2CCC3)cc1OC`, the inhibition was -11.9% (inactive).

With `O=C(CCN1C(=O)c2ccccc2C1=O)Nc1cccnc1`, the inhibition is 11.6% (inactive).

On to `N#Cc1c(-c2ccccc2)ccnc1N1CCOCC1`, for which the inhibition is 0.41% (inactive).

`CCCCC(=O)NC(c1ccc(OC)c(OC)c1)c1c(O)ccc2ccccc12` (centres undefined): the inhibition is 5.73% (inactive).

Turning to `C=CCNC(=S)Nc1cccc(N)c1`, the inhibition was 2.22% (inactive).

On to `Cc1cccc(NC(=O)Cn2nc([N+](=O)[O-])c(Br)c2C)n1`, for which the inhibition was -0.63% (inactive).

Regarding `CCCn1c(/N=C/c2c[nH]c3ccccc23)nc2ccccc21`, the inhibition was 0.08% (inactive).

`CN(CCC#N)C(=O)COC(=O)/C=C/c1ccc2c(c1)OCO2`: the inhibition was 2.65% (inactive).

Regarding `COc1ccc(C2=CC3=C(Br)C(=O)C(C)(OC(=O)C4CCCC4)C(=O)C3=CO2)cc1` (centres undefined), the inhibition is 22.1% (inactive).

As to `CC1(C)Cc2c(sc(NC(=O)Cc3ccccc3)c2C#N)CO1`, the inhibition is 20.3% (inactive).

`CCOC(=O)c1c(NC(=O)C2CC(Cl)=CCC2C(=O)O)sc2c1CC(C)(C)OC2` (centres undefined): the inhibition is 42.4% (inactive).

With `CC(=O)Nc1sc2c(c1C#N)CCC2`, the inhibition was -2.63% (inactive).

As to `Cc1sc(NC(=O)C2CCCC2)c(C#N)c1C`, the inhibition is 3.61% (inactive).

As to `Cc1sc(NC(=O)C2CCCO2)c(C#N)c1C` (centres undefined), the inhibition is 5.77% (inactive).

For `CC(=O)Nc1sc2c(c1C#N)CCCC2`, the inhibition was -9.07% (inactive).

Turning to `Cn1nnnc1SCC(=O)Nc1cccc(S(=O)(=O)N2CCCC2)c1`, the inhibition is -2.95% (inactive).

For the molecule `O=C(Nc1nnc(SCc2ccccc2F)s1)c1ccco1`, the inhibition is 8.78% (inactive).

Take `Cc1ccc(NC(=O)Nc2cccc(Cl)c2)c(C(=O)O)c1`: the inhibition is -7.94% (inactive).

As for `CCOC(=O)c1ccccc1NC(=O)CN1C(=O)c2ccccc2S1(=O)=O`, the inhibition was -15.2% (inactive).

With `COc1ccc(C)cc1NC(=O)CN1C(=O)c2ccccc2S1(=O)=O`, the inhibition was 11.2% (inactive).

Regarding `CCC(C)NC(=O)c1ccccc1NC(=O)CN1C(=O)c2ccccc2S1(=O)=O` (centres undefined), the inhibition was -2.81% (inactive).

Consider `COc1ccc(OC)c(NC(=O)CN2C(=O)c3ccccc3S2(=O)=O)c1`, for which the inhibition is 23.2% (inactive).

Turning to `C/C(=N\NC(=O)c1cccc(S(=O)(=O)N2CCCC2)c1)c1cccs1`, the inhibition was 0.78% (inactive).

Take `O=C(CN1CCN(c2ncc(C(F)(F)F)cc2Cl)CC1)NC(=O)NCc1ccccc1`: the inhibition is -3.07% (inactive).

`Cn1c2c(c(=O)n3ncnc13)CCCC2`: the inhibition was -2.57% (inactive).

On to `CCOc1ccc(NC(=O)CSc2nnc(CCNC(=O)c3ccc(OC)cc3)n2C)cc1`, for which the inhibition is 23.6% (inactive).

With `Cc1ccc(NC(=O)COC(=O)c2cccnc2)cc1`, the inhibition is 25.2% (inactive).

On to `CCn1c(CCNC(=O)c2ccc(OC)cc2)nnc1SCC(=O)Nc1ccccc1F`, for which the inhibition is 1.93% (inactive).

`Cc1ccc(OCCCC(=O)Nc2ccc(Br)cc2)cc1`: the inhibition is -1.62% (inactive).

`O=C(O)Cn1nnnc1SCC(=O)Nc1ccccc1F`: the inhibition is 18.7% (inactive).

On to `O=C(COC(=O)c1cccnc1)Nc1ccccc1`, for which the inhibition is 2.57% (inactive).

Turning to `CCn1nnnc1SCC(=O)Nc1ccc(OC)cc1`, the inhibition is 3.82% (inactive).

For the molecule `O=C(O)CCC(=O)Nc1ccc(OCC(=O)O)cc1`, the inhibition is -3.01% (inactive).

`Cc1ccccc1NC(=O)NCc1ccc2c(c1)OCO2`: the inhibition is 5.21% (inactive).

As for `O=C(c1cnsn1)N1CCN(c2ccccn2)CC1`, the inhibition is -4.02% (inactive).

In the case of `Cc1nc(C(=O)O)nn1-c1ccc([N+](=O)[O-])cc1`, the inhibition is 0.22% (inactive).

As for `COc1cccc([C@@H]2Oc3ccc(OC)cc3C(=O)[C@H]2OC(=O)N[C@H](C)C2CCCCC2)c1`, the inhibition was -23.2% (inactive).

Turning to `O=[N+]([O-])c1ccc2c(c1)/C(=N\O)c1ccccc1-2`, the inhibition was 2.49% (inactive).

On to `CN1CCN(c2ccc(C(CC(N)=O)NC(=O)Cc3ccc(Br)cc3)cc2[N+](=O)[O-])CC1` (centres undefined), for which the inhibition is 5.26% (inactive).

In general, inhibition refers to the change of the read-out against control, counted positive when it falls.
